The full list was thinned out, with hits kept by preference.
mut p53 react = mutant p53 pathway re-activators, primary screen, cell-based, SW480, luciferase, single point, HTS; SW480 PUMA-promoter luciferase, p53 mutant reactivation; activation, % at 9.98 µM; 1.5% of 28,000 active; AID 624151, 2012; in the data active = activation above about 52%; inconclusive = no clear call, values can overlap the other calls
STK33 inh = STK33 kinase inhibitors, primary screen, biochemical, luminescence, ADP-Glo, MBP substrate. 0.44% of 27,000 active. Serine/threonine-protein kinase 33 (Homo sapiens), Q9BYT3. inhibition, % at 12.5 µM; in the data active = inhibition above about 20%; inconclusive = no clear call, values can overlap the other calls
Target sequence (Q9BYT3 whole entry, looked up): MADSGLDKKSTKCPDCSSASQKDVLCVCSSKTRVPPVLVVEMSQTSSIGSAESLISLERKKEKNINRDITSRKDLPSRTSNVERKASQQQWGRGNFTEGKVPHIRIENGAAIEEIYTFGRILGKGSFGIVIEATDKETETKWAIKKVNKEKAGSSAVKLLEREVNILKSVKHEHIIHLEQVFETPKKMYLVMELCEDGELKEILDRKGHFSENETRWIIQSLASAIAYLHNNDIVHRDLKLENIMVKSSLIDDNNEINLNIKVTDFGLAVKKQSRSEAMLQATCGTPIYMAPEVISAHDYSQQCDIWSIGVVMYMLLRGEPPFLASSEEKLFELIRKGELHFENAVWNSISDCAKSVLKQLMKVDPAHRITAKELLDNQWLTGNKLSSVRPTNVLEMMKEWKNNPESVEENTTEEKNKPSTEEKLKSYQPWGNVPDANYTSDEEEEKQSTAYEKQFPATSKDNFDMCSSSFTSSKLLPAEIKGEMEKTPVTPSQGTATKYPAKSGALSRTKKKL
NOMO-1 viab = NOMO-1 AML cell viability reduction, primary screen, STK33 inhibitor project, CellTiter-Glo luminescence | NOMO-1 AML viability, 72 h | inhibition, % (no concentration beside the values) | 7.5% of 37,000 active; in the data active = inhibition above about 80%; inconclusive = no clear call, values can overlap the other calls
ID4 binder = binders of human ID4 protein, primary screen, biochemical, small molecule microarray, single point; DNA-binding protein inhibitor ID-4 (Homo sapiens), P47928; Flag-ID4 binding, fluorescence F/B; calls only; 1.2% of 31,000 active; AID 624137, 2012; call rule not given here;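 also: a binder raises fluorescence above local background on the spot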
An asterisk follows results filed as active; i = inactive; ? = inconclusive; / = no result shown; + = active, no number.

SMILES	mut p53 react	STK33 inh	NOMO-1 viab	ID4 binder
O=C1c2ccc(-c3ncc(-c4ccccc4)o3)cc2C(=O)N1c1ncn[nH]1	/	/	-6	/
CC(=O)c1c(C)nn(CC(O)COc2ccc3c(c2)CCC3)c1C (stereo unspecified)	-15	0	55	i
CNC[C@H]1Oc2c(NC(=O)Nc3ccc(C(F)(F)F)cc3)cccc2C(=O)N([C@H](C)CO)C[C@@H]1C	21	/	-2	i
O=C(CN1C(=O)COc2ccc(Cl)cc21)Nc1ccc([N+](=O)[O-])cc1	0	0	59	i
COc1ccc(CN(C)C[C@@H]2Oc3ccc(NC(=O)Nc4ccc5c(c4)OCO5)cc3C(=O)N([C@H](C)CO)C[C@@H]2C)cc1	/	-1	23	/
O=c1cc(-c2ccc(O)c(O)c2)oc2cc(O)cc(O)c12	/	78*	76	/
Cc1cc(-c2ccccc2)nc2c1/C(=N\O)CC(C)(C)C2	/	/	101*	/
CN[C@H]1CC[C@@H](c2ccc(Cl)c(Cl)c2)c2ccccc21	/	3	107*	/
O=C(CN1C(=O)S/C(=C\C=C\c2ccccc2)C1=O)Nc1cccc(O)c1	59*	/	/	i
C[C@H](CO)N1C[C@H](C)[C@@H](CN(C)Cc2ccc(-c3ccccc3)cc2)Oc2c(NC(=O)Nc3ccc(C(F)(F)F)cc3)cccc2C1=O	2	/	53	/
C[C@H](CO)N1C[C@H](C)[C@H](CN(C)Cc2ccncc2)Oc2ccc(NC(=O)Nc3ccccc3)cc2C1=O	-41	0	97*	i
COc1ccc(C#Cc2ccc3c(c2)[C@]2(C(=O)N3)[C@H](c3ccccc3OCCO)N3[C@H](c4ccccc4)[C@H](c4ccccc4)OC(=O)[C@H]3[C@@H]2C(=O)N2CCN(c3ncccn3)CC2)cc1	/	10	/	i
CC(O)c1nc2ccccc2n1CCOc1ccc(F)cc1 (stereo unspecified)	4	0	11	i
C[C@@H]1CCCCO[C@@H](CN(C)Cc2ccccc2)[C@@H](C)CN([C@H](C)CO)C(=O)c2cc(NC(=O)Nc3ccc(C(F)(F)F)cc3)ccc2O1	/	2	115*	/
C[C@H](CO)N1C[C@H](C)[C@H](CN(C)Cc2ccc(Cl)c(Cl)c2)Oc2c(NC(=O)C3CC3)cccc2C1=O	-2	/	4	/
C[C@@H]1CN([C@H](C)CO)C(=O)Cc2cc(NS(=O)(=O)c3ccccc3)ccc2O[C@H]1CN(C)Cc1ccc(C(F)(F)F)cc1	-7	3	49	/
C[C@@H]1CN([C@@H](C)CO)C(=O)c2cc(C#Cc3cccnc3)cnc2O[C@@H]1CN(C)Cc1ccncc1	10	/	/	+
COc1ccc(S(=O)(=O)Nc2ccc3c(c2)C(=O)N([C@@H](C)CO)C[C@H](C)[C@H](CN(C)Cc2ccc(Cl)c(Cl)c2)O3)cc1	/	/	93*	/
COc1ccc(NC(=O)Nc2ccc3c(c2)C(=O)N([C@@H](C)CO)C[C@H](C)[C@H](CN(C)Cc2ccc(C(F)(F)F)cc2)O3)cc1	/	2	24	/
C[C@H](CO)N1C[C@H](C)[C@H](CN(C)S(=O)(=O)c2ccc(Cl)cc2)Oc2ccc(NC(=O)Nc3ccc(C(F)(F)F)cc3)cc2C1=O	/	1	63	/
O=C(Nc1ccc(OCc2nc3ccccc3s2)cc1)c1cccc(I)c1	37	-2	105*	i
C/C(=N\O)C12CC3(C)CC(C)(CC(C)(C3)C1)C2	/	/	120*	/
C[C@@H]1CN([C@H](C)CO)C(=O)c2cccc(NC(=O)Nc3ccc(C(F)(F)F)cc3)c2O[C@H]1CN(C)C(=O)Nc1ccc2c(c1)OCO2	/	/	116*	/
C[C@@H]1CN([C@H](C)CO)C(=O)c2cccc(NC(=O)Nc3ccc(C(F)(F)F)cc3)c2O[C@@H]1CN(C)CC1CCCCC1	/	/	58	/
COc1ccc(NC(=O)Nc2cccc3c2O[C@@H](CN(C)Cc2ccc(Cl)c(Cl)c2)[C@H](C)CN([C@@H](C)CO)C3=O)cc1	/	/	111*	/
SMILES	mut p53 react	STK33 inh	NOMO-1 viab	ID4 binder
CCCNC(=O)N(C)C[C@H]1Oc2ncc(-c3ccc(C(=O)N(C)C)cc3)cc2C(=O)N([C@H](C)CO)C[C@H]1C	4	/	/	+
C[C@@H]1CN([C@H](C)CO)C(=O)c2cccc(NC(=O)Nc3ccc4c(c3)OCO4)c2O[C@H]1CN(C)C(=O)Nc1ccc2c(c1)OCO2	/	/	-11	/
COc1ccc(S(=O)(=O)Nc2ccc3c(c2)CC(=O)N([C@@H](C)CO)C[C@H](C)[C@@H](CN(C)Cc2ccc(C(F)(F)F)cc2)O3)cc1	-1	7	113*	i
C[C@H](CO)N1C[C@H](C)[C@H](CN(C)Cc2ccc(C(=O)Nc3ccccc3N)cc2)Oc2c(NC(=O)NC3CCCCC3)cccc2C1=O	/	/	120*	/
CC(=O)NC1C(=O)Nc2ccccc2S(=O)(=O)C1c1ccccc1 (stereo unspecified)	/	/	-13	/
C[C@H]1CN([C@@H](C)CO)C(=O)Cc2cc(NC(=O)C3CC3)ccc2O[C@H]1CN(C)CC1CCCCC1	/	-4	17	i
FC(F)(F)c1nnc(Nc2cccnc2)s1	/	/	-22	/
CCOc1ccc(C)cc1S(=O)(=O)n1cnc2ccccc21	-42	1	127*	i
C[C@H](CO)N1C[C@H](C)[C@H](CN(C)S(=O)(=O)c2ccc(-c3ccccc3)cc2)OCc2cnnn2CCCC1=O	/	0	/	/
O=C(CCN1C(=O)c2ccccc2S1(=O)=O)Nc1cccc(Cl)c1Cl	-3	0	0	i
C[C@H](CO)N1C[C@H](C)[C@H](CN(C)Cc2ccc(-c3ccccc3)cc2)Oc2ccc(NC(=O)CCCCCC(=O)Nc3ccccc3N)cc2CC1=O	/	/	139*	/
C[C@@H]1CN([C@H](C)CO)C(=O)c2cccc(NC(=O)Nc3ccc4c(c3)OCO4)c2O[C@@H]1CN(C)Cc1ccc(C(=O)Nc2ccccc2N)cc1	/	/	140*	/
C[C@@H]1CCCCO[C@@H](CN(C)Cc2ccc(C(=O)Nc3ccccc3N)cc2)[C@@H](C)CN([C@H](C)CO)C(=O)c2cc(NC(=O)Nc3ccc(F)cc3)ccc2O1	/	/	111*	/
C[C@@H]1CCCCO[C@@H](CN(C)Cc2ccc(Cl)c(Cl)c2)[C@@H](C)CN([C@H](C)CO)C(=O)c2cc(NC(=O)Nc3ccc(C(F)(F)F)cc3)ccc2O1	/	0	105*	/
COc1ccc(OC)c(N(CC(=O)Nc2c(C)cc(C)cc2C)S(C)(=O)=O)c1	-1	2	-4	i
CCC(=O)N(C)C[C@@H]1Oc2ncc(-c3ccccc3F)cc2C(=O)N([C@H](C)CO)C[C@H]1C	/	/	/	i
C[C@@H]1CN([C@H](C)CO)C(=O)c2cc(NS(=O)(=O)c3ccc(F)cc3)ccc2O[C@H]1CN(C)Cc1ccc(C(F)(F)F)cc1	/	-2	81*	/
C[C@@H]1CN([C@H](C)CO)C(=O)Cc2cc(NS(C)(=O)=O)ccc2O[C@H]1CN(C)Cc1ccc(C(=O)Nc2ccccc2N)cc1	/	/	22	/
C[C@H](CO)N1C[C@H](C)[C@H](CN(C)C(=O)Nc2ccc(F)cc2)Oc2c(NC(=O)Nc3ccc(C(F)(F)F)cc3)cccc2C1=O	-16	/	103*	i
C[C@H](CO)N1C[C@H](C)[C@@H](CN(C)Cc2ccccc2)Oc2ccc(NC(=O)Nc3ccc(C(F)(F)F)cc3)cc2C1=O	/	/	122*	/
